HT1080 IDH1KD tx: HT-1080 IDH1 knockdown cell toxicity (counter line). Potency, µM (top dose mostly 46.1 µM), for the others: at the highest dose activity, negative = toxicity, usual class: cytotoxic. 2% of 360,000 active. HT-1080 IDH1 knockdown viability, ATP luminescence, 48 h. AID 686971;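 further: potency means the concentration at half of the fitted maximal effect; 0% = DMSO wells and -100% = cell-free medium wells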
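After a 2 h attachment period, IDH1KD HT-1080 cells took pin-transferred compound for 48 h at 37 °C; ATP-based luminescence after 10 min room-temperature reagent incubation reported viability.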
HT1080NT lethal: kills 2HG-producing HT-1080-NT fibrosarcoma cells; HT-1080-NT fibrosarcoma viability, CellTiter-Glo ATP luminescence, 48 h; Potency, µM (doses to about 46.1 µM), for the others: at the top dose activity, negative = less viability, most hits filed as cytotoxic; 1.6% of 360,000 active;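 further: NT is the 2HG producing partner of a matched IDH1 knockdown line; potency means the concentration at half of the fitted maximal effect; 0% = DMSO-treated cells and -100% = media-only wells without cells; nearly all actives have a fitted effect of over 55% in size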
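HT-1080-NT; 750 cells/well; 5% FBS RPMI; 48 h compound, 37 degrees C; CellTiter-Glo luminescence; curve fitting and curve-class assignment.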
IL1B secr inh: blocks inflammasome-driven IL-1 beta release. THP-1 LPS/ATP IL-1B secretion, AlphaLISA, 16 h; hits give low values. activity change, % at 57.5 µM. 4.7% of 360,000 active. AID 743279; in the data active means activity change below about -50%; inconclusive means mostly about -30% to -49%
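Secreted IL-1B measured by AlphaLISA bead assay after 16 h compound exposure of THP-1 cells; compounds (final up to 57.5 uM) added 1 h before LPS (250 ng/mL) and ATP (1.25 mM) stimulation; lower signal means less secretion.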
DT40 TDP1 CPT: DT40-hTDP1 cell growth loss with CPT; chicken DT40 Tdp1-/-;hTDP1 cells + 20 nM CPT, ATP luminescence, 48 h; AID 686979; Potency, µM (highest dose often 46.2 µM), inactives show top-dose activity change, negative = growth inhibition, hits mostly inhibitors; 12% of 420,000 active; further: potency means the concentration at half of the fitted maximal effect; nearly all actives have a fitted effect of over 55% in size
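Chicken DT40 Tdp1-/- cells stably complemented with human TDP1 were seeded at 400 cells/well in medium containing 20 nM camptothecin, exposed to pin-transferred compounds, and grown at 37 °C for at least 48 hr. Viability was read as ATP luminescence.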
DT40 TDP1 no CPT: qHTS for Inhibitors of human tyrosyl-DNA phosphodiesterase 1 (TDP1): qHTS in cells in absence of CPT; DT40 Tdp1-/- hTDP1 cells, no CPT, ATP luminescence, 48 h; Potency, µM (doses to about 46.2 µM), for inactives: at the highest dose activity change, negative = growth inhibition, usual class: inhibitors; 15% of 420,000 active; AID 686978, 2013; further: potency means the concentration at half of the fitted maximal effect; nearly all actives have a fitted effect of over 55% in size
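Chicken DT40 Tdp1-/- cells complemented with human TDP1, screened without camptothecin (DMSO vehicle only), 400 cells/well. Compounds pin-transferred, cells incubated at 37 °C for at least 48 hr. Growth read as ATP-dependent luminescence (CellTiter-Glo, 30 min at RT).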
The depositor's hits bear a star; u = inconclusive; x = no result given; [ ] = dose if it differs, or a comment. A selection: hits, their analogues and other compounds. The true share with any hit is near 19%. Unless noted, the call rests on the fitted dose curve; in most records, active means well fitted curve in the direction sought with a large enough effect; inconclusive means small, poorly fitted or top-dose-only effect, or another doubt; inactive means no such curve, though single readings can be large; an effect the other way counts as inactive or inconclusive. Unless noted, on the % scale 0 is the no-effect control and ±100 the full control effect.

SMILES | HT1080 IDH1KD tx | HT1080NT lethal | IL1B secr inh | DT40 TDP1 CPT | DT40 TDP1 no CPT
Cc1ccc(NC(=O)C(=O)NCCN2CCN(Cc3ccc([N+](=O)[O-])cc3)CC2)cc1 | 2.7% | -0.4% | 9.3 | -27.7% | u
Cc1ccc(-c2nc3c4ccccc4ccn3c2Cc2ccccc2)cc1 | -12.6% | -4.5% | 59.3 | u | u
COC(=O)c1ccc(COC(=O)c2ccc(CS(=O)(=O)c3ccc(C)cc3)cc2)cc1 | u | -0.7% | 9.7 | 3.4% | -1.4%
CC(C)(C)N1C(=O)c2ccc(C(=O)NCc3ccco3)cc2C1=O | -1.8% | 2.4% | -57.6* | -27.9% | u
Cc1cc(C)n(-c2cccc(C(=O)NCC3Cc4cccc(-c5ccccn5)c4O3)c2)n1 (stereo not given) | x | x | x | u | 11.6µM*
O=c1oc2ccccc2cc1-c1csc(Cc2nc(-c3ccc(Cl)cc3)cs2)n1 | -10.8% | 1.1% | 8.3 | u | 25.9µM*
Cc1ccc2nsnc2c1S(=O)(=O)NCCc1c(C)[nH]c2ccc(F)cc12 | -7.9% | -14.5% | -1.6 | -24.9% | -20.6%
CC(C)CCNC(=O)Nc1ccc2c(c1)N(C)C(=O)c1ccccc1S2 | x | x | x | 14.6µM* | 16.4µM*
NC(=S)N/N=C/c1ccc(C23CC4CC(CC(C4)C2)C3)cc1 | u | u | 16.2 | 9.2µM* | 3.66µM*
O=C(OCn1ncc(Cl)c(Cl)c1=O)c1cccc(C(F)(F)F)c1 | 20.6µM* | u | -101.3* | u | 3.26µM*
Cc1ccc(C(=O)Nn2c(C)nc3ccccc3c2=O)cc1C | 3.9% | 10.1% | 12.2 | u | -17.1%
Cc1cccc(C2CC(c3ccccc3)=NN2c2ccc(S(N)(=O)=O)cc2)c1 (stereo not given) | u | u | -22.4 | u | u
CC(=O)Nc1cc(C(=O)NCCN2CCN(Cc3ccccc3)CC2)ccc1Sc1ccc(C)cc1 | 1.0% | -13.8% | -21.9 | 2.2% | -5.9%
Cc1ccn2cc(-c3cccc(NC(=O)C(C)C)c3)nc2c1 | 14.6% | 16.7% | -0.1 | 14.6µM* | 29.1µM*
CC1CCCCN1C(=O)c1ccc(C(=O)N2CCCCC2C)cc1 (stereo not given) | -2.2% | 1.5% | 71.5 | -17.2% | -13.7%
Cc1cc(C)n(-c2cccc(C(=O)NCC3Cc4cc(Cl)cc(-c5cnccn5)c4O3)c2)n1 (stereo not given) | x | x | x | -3.6%[9.04 µM] | u
CC(NC(=O)c1cc2ccccn2n1)c1ccccc1 (stereo not given) | x | x | x | -10.5% | 0.4%
COC(=O)c1cc(NC(=S)NCc2ccc(Cl)cc2)cc(C(=O)OC)c1 | u | u | -4.6 | 16.4µM* | u
O=C(Nc1cc2c(cc1Br)OCCO2)c1ccc(=O)[nH]c1 | 0.1% | 9.7% | -3.6 | 5.2% | 1.5%
COc1ccc(CNC(=O)c2cc3cc(S(=O)(=O)N4CCCCC4)ccc3n2C)c(OC)c1 | x | x | x | -24.9% | u
NC(=O)c1ccsc1NC(=O)CS(=O)(=O)c1ccccc1 | -5.3% | 0.2% | 8.2 | -9.8% | -18.1%
CCCCc1cc(=O)oc2cc(C)cc(OCC(=O)N3C[C@H]4C[C@@H](C3)c3cccc(=O)n3C4)c12 | -3.7% | 4.6% | -6.6 | -30.7% | u
CCCCN(CC)CCCNC(=O)c1ccc2c(c1)N(Cc1ccc(C)cc1)C(=O)c1ccccc1S2 | x | x | x | 5.8µM* | 5.17µM*
O=C(Nc1nnc(CCN2CCCCC2)s1)c1ccccc1Cl | 4.8% | 1.9% | -4.1 | -19.7% | 13.7%
COc1ccc(-c2ccc3c(c2)S(=O)(=O)c2cccc(C(=O)NCc4ccccc4Cl)c2C3=O)cc1OC | 8.0% | 10.5% | 10.7 | 20.6µM* | 14.6µM*
COc1ccc(S(=O)(=O)N2CCSC2c2ccc(OC)c(OC)c2)cc1 (stereo not given) | -18.6% | 11.5% | -0.6 | u | 16.4µM*
C=C(C)COc1ccc2c(C)c(CC(=O)OC)c(=O)oc2c1C | -20.4% | -12.9% | -16.1 | 18.4µM* | 11.6µM*

Screens from PubChem.
